IDH1 R132H inh – human IDH1 R132H inhibition | O75874 | actives 0.093% (n = 390,000) | Potency, µM (titrated, usually from 76.6 µM), inactives show top-dose activity change, negative = inhibition, actives largely listed as inhibitors | IDH1-R132H enzyme, NADPH consumption, diaphorase/resazurin fluorescence; further: potency means the concentration at half of the fitted maximal effect; nearly all actives have a fitted effect of over 65% in size
Target sequence (O75874 whole entry R132H, stated change not applied): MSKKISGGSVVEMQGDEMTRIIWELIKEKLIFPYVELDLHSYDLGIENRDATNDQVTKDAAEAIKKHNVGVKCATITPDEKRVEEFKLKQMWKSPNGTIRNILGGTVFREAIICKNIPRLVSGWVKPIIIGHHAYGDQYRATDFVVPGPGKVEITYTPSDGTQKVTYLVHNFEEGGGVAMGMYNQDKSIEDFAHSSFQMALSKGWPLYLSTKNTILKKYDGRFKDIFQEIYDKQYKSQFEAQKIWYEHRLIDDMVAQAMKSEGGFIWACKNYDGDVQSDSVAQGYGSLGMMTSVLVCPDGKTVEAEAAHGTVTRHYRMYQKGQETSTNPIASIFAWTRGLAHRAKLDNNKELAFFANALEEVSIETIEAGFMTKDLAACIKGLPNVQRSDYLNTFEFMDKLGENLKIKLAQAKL
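IDH1-R132H (0.5 ug/mL dispensed) in pH 7.5 Tris buffer was preincubated 30 min with compound, then given a substrate mix of 0.016 mM NADPH and 2 mM alpha-KG for 80 min at room temperature; remaining NADPH was read by diaphorase/resazurin fluorescence.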
TrxR1 substrate – is turned over as a substrate by rat TrxR1; O89049; purified TrxR1 substrate turnover, NADPH consumption readout; Potency, µM (doses to about 114 µM), for the others: top-dose activity change, negative = substrate turnover; actives 0.01% (n = 390,000); further: potency means the concentration at half of the fitted maximal effect; nearly all actives have a fitted effect of over 50% in size
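Rat TrxR1, dispensed at 90 nM, was prereduced with 400 uM NADPH (final) for 5 min at ~22 deg C, then incubated with compound 15 min before 400 uM selenite. A first-read NADPH fluorescence drop versus no-compound background flagged substrates.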
GLS inh – blocks human kidney-isoform glutaminase activity | O94925 | GLS enzymatic activity, qHTS titration | Potency, µM (doses to about 45.5 µM), for inactives: top-dose activity change, negative = inhibition, actives largely listed as inhibitors | actives 0.21% (n = 410,000) | AID 624170; further: potency means the concentration at half of the fitted maximal effect
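Coupled fluorescence readout: glutamate oxidase/HRP/Amplex Red detect glutamate formed by hKGA from L-glutamine (1 mM solution added). Buffer 45 mM KH2PO4 pH 8.2, 0.02% Tween-20; reads at t0 and 30 min RT.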
PKM2 activator – PKM2 (human) enzyme activation; purified PKM2, Kinase-Glo ATP luminescence, activation; response scale: 0% is enzyme alone, no compound; actives 0.34% (n = 260,000); Potency, µM (series often up to 57.5 µM), inactives show top-dose activation, usual class: activators; P14618; further: potency means the concentration at half of the fitted maximal effect; nearly all actives have a fitted effect of over 55% in size
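Kinase-Glo luminescence reports ATP generated from ADP (0.1 mM) and PEP (0.5 mM) by purified hPK-M2 after 1 h at room temperature, pH 7.2 imidazole buffer; intermediate enzyme activity allows detecting inhibitors and activators.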
TrxR1 inh – inhibitors of rat thioredoxin reductase 1. O89049. recombinant rTrxR1, NADPH fluorescence consumption, selenite substrate. Potency, µM (doses to about 114 µM), for the others: at the highest dose activity change, negative = inhibition, hits mostly inhibitors. actives 1% (n = 390,000). AID 588453; further: potency means the concentration at half of the fitted maximal effect; nearly all actives have a fitted effect of over 65% in size
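Rat TrxR1 (90 nM in the dispensed reagent) was pre-reduced with 400 uM NADPH for 5 min at room temperature, then incubated with compound for 15 min. After 400 uM selenite was added, NADPH fluorescence (Ex 340/Em 450 nm) was followed for 8 min.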
LDHA inh – LDHA (human) enzyme inhibition. activity change, % (values are at about 110 or 230 µM). actives 0.15% (n = 480,000). AID 1347041. purified LDHA, NADH/diaphorase-resazurin fluorescence; hits give low values; in the data active means activity change below about -30%; inconclusive means mostly about -25% to -30%;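 further: plate controls were DMSO wells for no effect and wells without enzyme for full effect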
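Resorufin fluorescence (ex540/em590), read at 0 and 20 min after diaphorase/resazurin addition, reports the NADH left after a 5 min room-temperature reaction of 2 nM human LDH5 with 0.06 mM NADH and 0.2 mM pyruvate.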
The depositor's hits bear a star; ? = inconclusive; . = no result given; [ ] = remark or other dose. Only some compounds are listed: those with a hit (about 1.4% of all), similar ones and a draw of the others. Unless noted, the call rests on the fitted dose curve; in most records, active means well fitted curve in the direction sought with a large enough effect; inconclusive means small, poorly fitted or top-dose-only effect, or another doubt; inactive means no such curve, though single readings can be large; an effect the other way counts as inactive or inconclusive. Unless noted, on the % scale 0 is the no-effect control and ±100 the full control effect.

SMILES | IDH1 R132H inh | TrxR1 substrate | GLS inh | PKM2 activator | TrxR1 inh | LDHA inh
Cc1cc(C(=O)NCCc2ccccc2)c2cccc(C)c2n1 | . | . | . | . | . | -2
COC(=O)N1C(=O)[C@@](c2ccccc2)(C2CCCC2)N1C(=O)OC | 0% | -6% | 9% | -12% | 8.9µM* | -4
Nc1ncnc2oc(-c3ccoc3)c(-c3ccco3)c12 | . | 25% | . | . | 50µM* | 6
NC(=O)N1CCN(c2nc(-c3ccc(Br)cc3)cs2)CC1 | . | . | . | . | . | -9
Nc1nc(Sc2ccc([N+](=O)[O-])c3nonc23)c2[nH]cnc2n1 | 18% | -32% | ? | . | 1.3µM* | 43
CCC(=O)NC(=S)Nc1ccccc1C(=O)OC | -4% | -4% | 5% | -1% | 50µM* | -7
CNc1c(NC(=O)NCc2ccccc2)c(=O)oc2ccccc12 | . | . | . | . | . | -2
CCc1cccc(C)c1NC(=O)c1ccoc1C | -4% | -1% | 6% | 17% | 20µM* | -3
COCCn1c(SCC(=O)c2ccc3c(c2)OCCO3)nnc1-c1ccoc1C | 11% | -5% | 14% | -7% | 45µM* | -5
CCOC(=O)c1cc(N)cc(C(=O)OCC)c1 | . | . | . | . | . | 2
CN(Cc1ccccc1)C(=O)c1cc2ccccc2oc1=O | . | . | . | . | . | 2
O=C(Nc1nc(-c2cc3ccccc3o2)cs1)c1ccc(S(=O)(=O)N2CCCC2)cc1 | 0% | 11% | 4% | 0% | 79µM* | -8
Cc1nc(N)c(C#N)c(-c2ccc3c(c2)OCO3)c1C | 1% | 16% | -2% | -8% | 23% | -1
COC(=O)c1ccc(NC(=O)CSC2=Nc3ccccc3C3CC=NN23)cc1 (stereo not given) | 3% | -5% | 14µM* | -2% | -8% | -9
Oc1c(C(Nc2cccc(C(F)(F)F)c2)c2cccnc2)ccc2cccnc12 (stereo not given) | 4% | -14% | 0% | 24% | 14µM* | 8
Cc1ccc(OCCCC(=O)Oc2ccc3c(C)cc(=O)oc3c2)cc1 | . | . | . | . | . | 2
COC(=O)Cc1cc(=O)n(-c2nc3ccccc3[nH]2)[nH]1 | 0% | 9% | 16% | 0% | 24% | -40*
COc1ccc(CNC(=O)CCc2c[nH]c3ccccc23)cc1 | 0% | 2% | -12% | 0% | 16% | -12
CCCn1nc(C(=O)NCC2CCCCC2)c2ccccc2c1=O | . | . | . | . | . | -4
Cc1ccc(S(=O)(=O)N2CCN(C(=O)C(C)Cn3nc(C)c(C)c3C)CC2)cc1C (stereo not given) | 7% | 11% | 5% | 2% | 11% | 3
CC1CCc2noc(NC(=O)c3cc(=O)c4cc(Br)ccc4o3)c2C1 (stereo not given) | . | . | . | . | . | -39*
N#Cc1ccccc1NC(=O)COC(=O)c1cccs1 | -14% | -9% | 0% | . | 0%[57.1 µM] | -4
COCCCNc1oc(-c2ccccc2)nc1C#N | . | . | . | . | . | 9
CSc1nc(NCCOCCO)c2sc3nc(-c4ccco4)c4c(c3c2n1)CCC4 | 6% | 14%[57.1 µM] | 0% | 22µM* | -38% | 2
CSC1=C(C#N)C(c2ccccc2Cl)C2=C(N1)c1ccccc1C2=O (stereo not given) | -21% | -6% | -21% | 27% | 50µM* | 0
COC(=O)N/N=C/c1ccc([N+](=O)[O-])o1 | -6% | -9% | 2% | 4% | ? | 10
CC(=O)c1cccc(NC(=O)c2cccc3ncccc23)c1 | . | . | . | . | . | 7
